Screens as filed in PubChem.
mHTT-CaM PPI inh = inhibitors of human mutant huntingtin-calmodulin interaction. P42858. AlphaScreen His-mHTT/GST-CaM binding, luminescence. inhibition, % at 15 µM. actives 3.6% (n = 190,000). AID 1671202
Target sequence (P42858 whole entry, looked up, change not shown): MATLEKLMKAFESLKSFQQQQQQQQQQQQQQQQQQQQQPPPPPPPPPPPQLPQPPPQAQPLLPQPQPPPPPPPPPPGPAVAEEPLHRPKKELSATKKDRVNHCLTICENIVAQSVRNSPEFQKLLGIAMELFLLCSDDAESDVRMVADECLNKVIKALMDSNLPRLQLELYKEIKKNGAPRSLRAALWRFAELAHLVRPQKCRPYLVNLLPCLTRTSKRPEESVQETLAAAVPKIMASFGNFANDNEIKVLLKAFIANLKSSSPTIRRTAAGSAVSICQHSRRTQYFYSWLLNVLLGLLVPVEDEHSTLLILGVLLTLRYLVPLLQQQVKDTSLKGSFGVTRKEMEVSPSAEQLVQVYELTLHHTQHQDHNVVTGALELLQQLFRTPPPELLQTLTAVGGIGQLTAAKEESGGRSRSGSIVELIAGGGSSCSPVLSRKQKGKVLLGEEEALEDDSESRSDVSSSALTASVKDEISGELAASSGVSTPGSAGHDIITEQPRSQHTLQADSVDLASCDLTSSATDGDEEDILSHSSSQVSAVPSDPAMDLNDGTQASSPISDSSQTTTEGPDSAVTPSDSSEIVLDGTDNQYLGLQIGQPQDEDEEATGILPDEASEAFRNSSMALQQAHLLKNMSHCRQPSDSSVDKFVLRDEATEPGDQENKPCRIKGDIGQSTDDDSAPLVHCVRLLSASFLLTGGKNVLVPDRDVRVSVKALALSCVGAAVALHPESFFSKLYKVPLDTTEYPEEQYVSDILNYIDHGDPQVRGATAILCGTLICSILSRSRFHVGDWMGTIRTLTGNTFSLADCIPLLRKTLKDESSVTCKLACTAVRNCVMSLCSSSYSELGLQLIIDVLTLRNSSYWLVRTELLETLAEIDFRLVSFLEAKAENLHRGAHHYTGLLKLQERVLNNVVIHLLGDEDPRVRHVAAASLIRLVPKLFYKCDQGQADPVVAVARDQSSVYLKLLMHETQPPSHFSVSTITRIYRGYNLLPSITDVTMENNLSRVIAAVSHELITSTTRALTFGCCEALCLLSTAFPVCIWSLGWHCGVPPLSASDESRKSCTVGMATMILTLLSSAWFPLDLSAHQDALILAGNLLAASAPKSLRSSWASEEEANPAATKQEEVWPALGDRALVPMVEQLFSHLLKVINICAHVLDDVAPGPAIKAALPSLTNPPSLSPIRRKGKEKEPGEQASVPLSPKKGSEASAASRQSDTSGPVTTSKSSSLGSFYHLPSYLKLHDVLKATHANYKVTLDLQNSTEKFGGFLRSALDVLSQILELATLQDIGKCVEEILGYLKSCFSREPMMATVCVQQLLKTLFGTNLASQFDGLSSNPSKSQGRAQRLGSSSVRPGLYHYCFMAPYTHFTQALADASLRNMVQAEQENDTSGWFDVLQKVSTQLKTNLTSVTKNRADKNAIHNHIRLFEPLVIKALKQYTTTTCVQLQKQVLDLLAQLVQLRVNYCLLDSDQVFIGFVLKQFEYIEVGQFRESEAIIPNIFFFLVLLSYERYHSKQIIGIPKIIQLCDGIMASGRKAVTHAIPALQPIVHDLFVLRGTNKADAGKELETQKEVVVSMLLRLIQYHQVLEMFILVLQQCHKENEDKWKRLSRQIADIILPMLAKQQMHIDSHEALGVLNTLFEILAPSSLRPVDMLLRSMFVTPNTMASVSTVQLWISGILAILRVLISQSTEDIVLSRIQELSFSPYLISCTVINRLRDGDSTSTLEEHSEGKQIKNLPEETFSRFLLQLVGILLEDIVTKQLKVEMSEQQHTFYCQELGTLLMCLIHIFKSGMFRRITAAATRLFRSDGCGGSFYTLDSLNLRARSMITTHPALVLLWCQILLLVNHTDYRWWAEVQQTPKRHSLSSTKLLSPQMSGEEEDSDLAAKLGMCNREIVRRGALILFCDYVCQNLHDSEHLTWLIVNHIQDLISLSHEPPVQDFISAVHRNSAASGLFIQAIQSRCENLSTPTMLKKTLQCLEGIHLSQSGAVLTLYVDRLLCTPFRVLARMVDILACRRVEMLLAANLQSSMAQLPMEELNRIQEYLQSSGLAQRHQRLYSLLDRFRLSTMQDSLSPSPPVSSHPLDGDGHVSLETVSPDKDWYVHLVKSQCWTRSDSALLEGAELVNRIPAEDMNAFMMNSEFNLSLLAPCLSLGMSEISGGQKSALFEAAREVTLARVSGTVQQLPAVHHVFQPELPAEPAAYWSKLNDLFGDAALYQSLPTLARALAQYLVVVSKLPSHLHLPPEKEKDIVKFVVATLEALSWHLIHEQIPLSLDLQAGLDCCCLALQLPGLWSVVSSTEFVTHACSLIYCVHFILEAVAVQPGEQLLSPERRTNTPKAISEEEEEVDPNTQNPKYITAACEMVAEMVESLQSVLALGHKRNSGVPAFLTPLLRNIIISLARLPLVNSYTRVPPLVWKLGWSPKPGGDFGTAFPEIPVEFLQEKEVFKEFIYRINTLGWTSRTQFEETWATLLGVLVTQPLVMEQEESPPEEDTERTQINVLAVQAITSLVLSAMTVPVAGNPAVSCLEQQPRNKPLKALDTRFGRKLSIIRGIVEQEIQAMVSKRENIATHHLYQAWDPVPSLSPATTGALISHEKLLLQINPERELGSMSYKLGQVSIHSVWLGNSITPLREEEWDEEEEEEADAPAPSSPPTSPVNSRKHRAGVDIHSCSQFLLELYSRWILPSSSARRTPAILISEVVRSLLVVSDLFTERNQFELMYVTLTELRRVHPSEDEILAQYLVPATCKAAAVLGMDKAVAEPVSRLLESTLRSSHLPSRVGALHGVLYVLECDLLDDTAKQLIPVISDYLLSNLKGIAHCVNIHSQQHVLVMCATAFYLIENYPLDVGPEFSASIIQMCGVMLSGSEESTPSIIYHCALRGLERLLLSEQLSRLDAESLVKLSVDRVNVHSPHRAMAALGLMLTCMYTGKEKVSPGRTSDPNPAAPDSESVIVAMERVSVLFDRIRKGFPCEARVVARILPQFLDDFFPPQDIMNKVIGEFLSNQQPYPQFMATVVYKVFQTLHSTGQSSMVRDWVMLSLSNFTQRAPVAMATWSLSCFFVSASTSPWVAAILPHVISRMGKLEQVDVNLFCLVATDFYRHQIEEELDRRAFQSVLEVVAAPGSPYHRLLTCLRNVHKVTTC
Pf apPOL inh = Pf-apPOL DNA polymerase inhibition; Recombinant Pf-apPOL, molecular beacon fluorescence, 1.5 h; inhibition, % at 10 µM; actives 0.25% (n = 210,000); AID 1794808
Each line names hits and unclear results; the compound was inactive in the other large screens; ! = not active in a repeat. Sampled rows, rich in hits. Any-hit rate of the full collection: about 3.6%. Cut-off read from the data, not from the text of the source: active = inhibition above about 50%; inactive = the rest.

O=C(Nc1ncn[nH]1)c1cccc(Br)c1	none
Cc1nc(CCNC(=O)C2CCCN2C(=O)Cc2ccc(F)cc2)cs1 (stereo unspecified)	none
Cc1cccc(C(=O)Nc2ccc([N+](=O)[O-])c(NC(=O)c3cccc(C)c3)c2)c1	Pf apPOL inh 79.6
Cc1cccc(S(=O)(=O)N2CCCC(C)(C(=O)NCc3ccc(F)cc3)C2)c1 (stereo unspecified)	none
C#CC(O)(c1ccc(OC)c(OC)c1)c1ccc(OC)cc1OC (stereo unspecified)	none
COc1cccc(-n2nc(C(=O)N3CCOCC3)c3ccccc3c2=O)c1	none
COc1ccc(-c2nc3cccnc3n2C2CCN(C(=O)c3ccc(Cl)s3)C2)cc1 (stereo unspecified)	mHTT-CaM PPI inh 70
O=C(NCc1ccc(F)cc1)c1ccc(NC(=O)C2CC2)cc1N1CCOCC1	none
CCNC(=O)c1ccc2c3c(onc13)-c1ccccc1C2=O	mHTT-CaM PPI inh 51
C#CCOc1ccc(C=C2C(=O)OC(C)(C(C)(C)C)OC2=O)cc1 (stereo unspecified)	none
S=C1NC2=C(CCC2)C2(CCCC2)N1	none (no result: Pf apPOL inh)
Fc1ccccc1-c1nc(NCc2ccco2)c2ccccc2n1	none
Cc1cccn2c(=O)c3cc(C(=O)N4CCCCC4)c(=N)n(CC4CCCO4)c3nc12 (stereo unspecified)	none
Cc1noc(C2CCCCN2Cc2ccccc2)n1 (stereo unspecified)	none
Cc1cc2[nH]c(C(=O)Nc3ccccc3C)c(CN3CCOCC3)c2s1	mHTT-CaM PPI inh 50
COCCn1c(C2CCN(C(=O)NC3CCCC3)C2)nc2cccnc21 (stereo unspecified)	none
C=CCNc1sc(C(=O)C23CC4CC(CC(C4)C2)C3)c(N)c1C#N	none (no result: Pf apPOL inh)
O=C(Nc1nnc(C2CC(=O)N(c3ccccc3)C2)o1)c1ccccc1F (stereo unspecified)	none
Cc1ccc(F)c(N2C(=O)c3c(C)nc4ccccc4c3C2=O)c1	none
COc1ccc(CC(=O)Nc2nnc(C3CC(=O)N(c4ccccc4)C3)o2)cc1 (stereo unspecified)	mHTT-CaM PPI inh 92
Cc1ccc(C(=O)Nc2ccc(C)c(Cl)c2)cc1	none
Cc1cc(F)ccc1NC(=O)C1CCCN(c2cnc3nccnc3c2)C1 (stereo unspecified)	none
O=S(=O)(NCc1cccnc1)c1ccc2[nH]c3c(c2c1)CCCC3	none
Cc1cccc(-c2ncccc2CNC(=O)c2ccc(N(C)C)cc2)c1	none
O=C(OC1Cc2c(O)cc(O)cc2OC1c1cc(O)c(O)c(O)c1)c1cc(O)c(O)c(O)c1 (stereo unspecified)	Pf apPOL inh 53.7 (no result: mHTT-CaM PPI inh)
Cc1ccc(CN2C(=O)CCc3c(C)nc(-c4ccccc4)nc32)o1	mHTT-CaM PPI inh 90
Cc1cc2c3c(C)n(C)c(C)c3c(C)nn2c1	mHTT-CaM PPI inh 79.1
O=C(NCc1ccccc1)C1CCN(c2cc(N3CCSCC3)ncn2)CC1	none
CC(C)c1nc(N2CCCC2=O)sc1C(=O)N1CCN(c2ccc(F)cc2)CC1	none
CC(=O)N1CCc2sc(S(=O)(=O)N3CCN(c4ccccc4Cl)CC3)cc2C1	mHTT-CaM PPI inh 80.7
Clc1ccc(C2CC(c3ccc(Br)cc3)Nc3ncnn32)cc1 (stereo unspecified)	mHTT-CaM PPI inh 59.0
Cc1nn(C)c2ncc(C(=O)NCCC3=CCCCC3)c(NCc3ccccc3)c12	none
C=CCN1CN=C(NS(=O)(=O)CCCC)NC1	none
O=C(Nc1ccccc1)N1CCc2[nH]cnc2C1c1ccccc1 (stereo unspecified)	none
COc1ccc(C2C(C#N)=C(N)Oc3n[nH]c(-c4ccc5c(c4)OCO5)c32)cc1O (stereo unspecified)	none
Fc1ccc(CN2CCc3nc(Nc4ccc5c(c4)OCCO5)ncc3C2)c(F)c1	mHTT-CaM PPI inh 58
CCCC(=O)NC(c1ccccc1)c1cc(Cl)c2cccnc2c1O (stereo unspecified)	none
O=C(c1ccco1)N1CCN(CC(O)c2cccs2)CC1 (stereo unspecified)	none
CC(C)CCN1COc2ccc3c4c(oc3c2C1)C(=O)c1ccccc1C4=O	mHTT-CaM PPI inh 73.6
O=C(NCc1ccccn1)C1CCc2nc(N3CCCCC3)ncc2C1 (stereo unspecified)	none
CCNS(=O)(=O)c1cc(-c2nn(C)c(=O)c3ccccc23)ccc1C	none
Cc1c(Cl)cccc1S(=O)(=O)NCCC1CCN(C(=O)c2ccc(F)cc2)CC1	mHTT-CaM PPI inh 51.3
CC1CCC(C(=O)NC2CCc3[nH]c4ccc(Br)cc4c3C2)CC1 (stereo unspecified)	mHTT-CaM PPI inh 97
Nc1c(C(=O)Nc2ccc(Cl)cc2Cl)sc2[nH]c(=O)c(C(=O)O)cc12	none
COc1ccc(C2CC(=O)C3=C(C2)Nc2ccccc2NC3c2ccc(Cl)s2)cc1OC (stereo unspecified)	mHTT-CaM PPI inh 56
COc1ccccc1CCc1nc(-c2ccc(=O)[nH]c2)no1	none
CCn1ccc(C(=O)N2CCCC3(C2)Nc2ccccc2NC3=NCc2ccccc2)n1 (stereo unspecified)	none
Nc1ncnc(Nc2ccccc2N=Cc2ccccc2O)c1[N+](=O)[O-]	none
COc1ccc(OC)c(CNS(=O)(=O)c2ccc3[nH]c4c(c3c2)CCCCC4)c1	mHTT-CaM PPI inh 85
CC(C)COc1ccc(-c2nc3s/c(=C\c4cccs4)c(=O)n3n2)cc1	none
Cc1ncn(-c2ccc(CNC(=O)C3CCCO3)cc2)c1C (stereo unspecified)	none
Cc1noc(-c2ccc(C(C)(C)C)cc2)c1C(=O)NCc1ccsc1	none
COc1cccc(CNC(=O)CCS(=O)(=O)Cc2ccccc2Cl)c1	none
COCC(=O)N1CCN(c2ccc(C)cc2C)C(=O)C1C (stereo unspecified)	none
O=S(=O)(c1ccc2[nH]c3c(c2c1)CCCCC3)N1CCC2(CC1)OCCO2	mHTT-CaM PPI inh 58
CCN(CC)c1ccc(Nc2nc(-c3c(C)nc4sccn34)cs2)cc1	mHTT-CaM PPI inh 93
CC(C=C(C#N)c1ccc([N+](=O)[O-])cc1)Cc1ccc(C(C)(C)C)cc1 (stereo unspecified)	none (no result: mHTT-CaM PPI inh)
O=C(Nc1nnc(C2CC(=O)N(c3ccc(F)cc3)C2)o1)c1ccccc1F (stereo unspecified)	mHTT-CaM PPI inh 61
COc1cc(C=C2Oc3c(CN4CCN(C)CC4)c(O)cc(C)c3C2=O)cc(OC)c1OC	none
N=C1NC(=O)/C(=C/c2cc(Br)cc(Cl)c2O)S1	none
COc1ccc(CC(=O)Nc2ccccc2)cc1OC	none
Cc1ccc(-c2nc(C(=O)NCCc3ccccc3)cs2)n1C	mHTT-CaM PPI inh 98.7
Nc1c(N)c(N)c(N)c(N)c1N	mHTT-CaM PPI inh 64 (no result: Pf apPOL inh)
C#CCN(C)C(=O)c1ccc(-c2ccc3c(c2)OCO3)s1	none
O=C1N=C(N2CCCCC2)S/C1=C\c1cccs1	none
O=C1N=c2ccc(F)cc2=C1c1sc(Nc2ccc(F)cc2)nc1O	none
O=Cc1ccc(-c2ccc(S(=O)(=O)O)cc2)o1	mHTT-CaM PPI inh 76
Fc1ccc2[nH]c3nc4ncc(Br)cc4nc3c2c1	none (no result: Pf apPOL inh)
O=c1c2ccccc2nc(/C=C/c2cc(Br)ccc2O)n1CCCO	mHTT-CaM PPI inh 76
O=[N+]([O-])c1ccc(NCCNS(=O)(=O)Cc2ccccc2)cc1	none
CC(=O)N(CN1C(=O)c2ccc(Br)cc2C1=O)c1ccc(Br)cc1	none
CCOc1ccc(N(C(C)C(=O)N2CCN(c3ccccc3OC)CC2)S(C)(=O)=O)cc1 (stereo unspecified)	none
CCCCCCN1C[C@H](n2cc(C3CC3)nn2)[C@@H](O)C[C@@H]1c1ccccc1	mHTT-CaM PPI inh 99
CCOc1cc2c(c([N+](=O)[O-])c1)NC(c1ccccc1)C1CC=CC21 (stereo unspecified)	mHTT-CaM PPI inh 57
COc1ccc(-c2cc(C(=O)NCc3cccnc3)c3ccccc3n2)cc1	none
CC(C)NC(=O)c1csc(COc2ccc(Cl)cc2)n1	none
NC(=O)c1ccc(-c2ccc(N3C(c4ccsc4)=Cc4ccc(F)cc4C3CC(=O)c3ccco3)cc2)cc1 (stereo unspecified)	mHTT-CaM PPI inh 58
